# Results taken from PubChem BioAssay (Tox21).
# Records with an inconclusive call do not appear. A call without a number means that no potency is given here. Values without a mark were called inactive. Activity calls are given as the source filed them. Calls follow the shape of the dose curve; as a rule, active = well fitted cell-killing curve with a large enough effect in the repeat runs; inconclusive = weak or mixed curves, or effect the other way; inactive = no such curve, though single readings can be large or run the other way.
# Test: qHTS assay to identify small molecule antagonists of the progesterone receptor (PR) signaling pathway - cell viability counter screen (AID 1346798); also: nearly all actives have a fitted effect of over 50% in size
# Settings: PR-UAS-bla HEK293T viability, CellTiter-Glo luminescence, 16 h; series mostly up to 92.4 µM
# Excerpt: National Center for Advancing Translational Sciences [NCATS]
# NIH Chemical Genomics Center [NCGC]
# U.S. Environmental Protection Agency [EPA]
# National Institutes of Environmental Health Sciences [NIEHS]
# National Toxicology Program [NTP]
# U.S. Food and Drug Administration [FDA]
# Progesterone receptor (PR), a nuclear hormone receptor, plays an important role in development, metabolic homeostasis and reproduction. It is activated by the steroid hormone progesterone. Endocrine disrupting chemicals (EDCs) and their interactions with steroid hormone receptors like PR causes disruption of normal endocrine function. To identify the compounds that inhibit PR signaling, a PR-UAS-bla GripTite cell line i.e. PR-UAS-bla HEK293T (Invitrogen, Carlsbad, CA, USA) containing a beta-lactamase reporter gene under the control of an UAS response element was used to screen Tox21 10K compound library. The cytotoxicity of the Tox21 compound library against the PR-bla cell line was tested in parallel by measuring the cell viability using CellTiter-Glo assay in the same wells.
# Tox21 Assay Protocol Summary:
# PR-UAS-bla HEK293T cells were dispensed at 3,000 cells/4 uL of assay medium containing 2% charcoal stripped FBS per well into black wall/clear-bottom 1536-well plates using a Multidrop Combi (ThermoFisher Scientific, Waltham, MA) dispenser. After the assay plates were incubated at a 37C and 5% CO2 for 4 hr, 23 nL of compounds dissolved in DMSO, positive controls or DMSO only was transferred to the assay plate by a Pintool station (Kalypsys, San Diego, CA), followed by addition of 1 uL of R5020 in assay medium using a Flying Reagent Dispenser (FRD, Aurora Discovery, San Diego, CA). The plates were incubated at 37C and 5% CO2 for 16 hr. Then 1 uL of LiveBLAzer B/G FRET substrate was added using a Flying Reagent Dispenser, the plates were incubated at room temperature for 2 hours, and fluorescence intensity was measured by an Envision plate reader (PerkinElmer, Shelton, CT). For cell viability readout that measures cytotoxicity, 4 uL/well of CellTiter-Glo reagent was added into the assay plates using a FRD. After 30 min incubation at room temperature, the luminescence intensity in the plates was measured using a ViewLux (PerkinElmer) plate reader.
SMILES,Potency,"activity change, negative = cytotoxicity"
O=C(NCC1CCCCN1)c1cc(OCC(F)(F)F)ccc1OCC(F)(F)F (stereo not given),inactive,
CCCCC(CC)COC(=O)c1ccc(C(=O)OCC(CC)CCCC)cc1 (stereo not given),inactive,
OCCOCCOCCOCCOCCO,inactive,
NC(=O)NC(N)=O,inactive,
CCCCCCCCC(=O)O,inactive,
Cc1ccccc1Cl,inactive,
CC(C)=CCC/C(C)=C/C=O,inactive,
O=C(c1ccccc1)c1ccc(O)c(O)c1O,inactive,
CC(C)(C)NC[C@H](O)COc1nsnc1N1CCOCC1,inactive,
OC1CCCCC1,inactive,
CCCCCCC(=O)O,inactive,
OC[C@H]1O[C@@H](Oc2ccc(O)cc2)[C@H](O)[C@@H](O)[C@@H]1O,inactive,
Cc1cc(C)cc(O)c1,inactive,
CCCCC(=O)O,inactive,
CC(=O)C(C)C,inactive,
CC(C)(CO)CO,inactive,
COc1ccc([C@@H]2CC(=O)c3c(O)cc(O[C@@H]4O[C@H](CO[C@@H]5O[C@@H](C)[C@H](O)[C@@H](O)[C@H]5O)[C@@H](O)[C@H](O)[C@H]4O)cc3O2)cc1OC,inactive,
Nc1nc(N)c2nc(-c3ccccc3)c(N)nc2n1,inactive,
C=CC(C)(C)C,inactive,
O=Cc1ccc(CO)o1,inactive,

SMILES,Potency,"activity change, negative = cytotoxicity"
C[n+]1ccn(CCO)c1,inactive,
COc1c(Cl)ccc(Cl)c1C(=O)O,inactive,
COc1c2ccoc2cc2oc(=O)ccc12,inactive,
Nc1cccc(C(F)(F)F)c1,inactive,
CCCCCCCCCCCC(=O)N(C)CC(=O)O,,0.0198% [at 8.39 µM]
O=c1c(O)c(-c2ccc(O)c(O)c2)oc2cc(O)cc(O)c12,inactive,
Cc1cc(CC(=O)O)n(C)c1C(=O)c1ccc(Cl)cc1,inactive,
CC1(C)[C@@H](O[C@H]2O[C@H](C(=O)O)[C@@H](O)[C@H](O)[C@H]2O[C@@H]2O[C@H](C(=O)O)[C@@H](O)[C@H](O)[C@H]2O)CC[C@]2(C)[C@H]3C(=O)C=C4[C@@H]5C[C@@](C)(C(=O)O)CC[C@]5(C)CC[C@@]4(C)[C@]3(C)CC[C@@H]12,inactive,
COc1ccccc1[N+](=O)[O-],inactive,
C=C(CC(=O)O)C(=O)O,inactive,
CC/C=C(\C(=O)N[C@@H]1C(=O)N2C(C(=O)OCOC(=O)C(C)(C)C)=C(COC(N)=O)CS[C@H]12)c1csc(N)n1,inactive,
CCc1cccc(O)c1,inactive,
CC(=O)OCc1ccc2c(c1)OCO2,inactive,
Cc1ccc(Cl)cc1,inactive,
CC/C(C)=N/O,inactive,
C=CC(=O)NCOCCCC,inactive,
CCN(CC)CCNC(=O)c1ccc(N)cc1,inactive,
Cc1ccc(C)c(S(=O)(=O)O)c1,inactive,
Cc1nnc(NS(=O)(=O)c2ccc(N)cc2)s1,inactive,
Cc1ccncc1,inactive,
